The source of these data is PubChem BioAssay (NCI).

Where “and” joins values, the source holds several entries; their conditions need not be identical. Identical values can stand only once. Compounds without any hit were thinned out: in the full panel of roughly 83,000, 20% have a hit.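 Percent growth is the endpoint: 0 to 100 indicates growth inhibition (40 means 60% inhibition), 0 means no net growth, and negative values indicate cell death.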 Calls of active or inactive are those of the source. Rule for the calls: active = growth percent below 10; inactive = the rest.

For this assay, the system named is MDA-MB-468 breast. Description: NCI-60 one-dose screen, 48 h (100 = growth as untreated, 0 = no growth, -100 = all killed). The following applies: 10 µM unless noted.
Take `Cc1ccc(NC(=O)c2cc(NCc3cc(O)ccc3O)ccc2O)cc1`: the growth is 86.6% (inactive).

As for `O=C(NCc1ccccc1)c1ccc2c(c1)NC(=O)[C@@H]1CCCN21`, the growth was 103% (inactive).

Consider `COc1ccc(-c2cnoc2-c2ccc(OC)cc2O)cc1`, for which the growth was 1% (active).

With `Fc1ccc(Nc2nnc(-c3ccc(Cl)cc3)o2)cc1`, the growth is 97.9% (inactive).

In the case of `O=C(CN1C(=O)S/C(=C\c2ccccc2)C1=O)Nc1ccc(C(=O)/C=C/c2cc3ccccc3nc2Cl)cc1`, the growth was 63.1% (inactive).

In the case of `CC[C@H](Nc1ncnc2nc[nH]c12)c1nc2cccc(F)c2c(=O)n1-c1ccccc1`, the growth was 3.98% (active).

As for `COc1ccc(NC(=O)CSc2nnc(-c3cc(-c4ccccc4)nc4ccccc34)n2-c2ccccc2)cc1`, the growth is 97.3% (inactive).

Consider `COc1ccc(-c2nc3sccn3c2-c2ccnc(S(C)(=O)=O)n2)cc1`, for which the growth was -25.9% (active).

`O=C(C[n+]1ccn(CC(OCc2ccc(Cl)cc2Cl)c2ccc(Cl)cc2Cl)c1)c1ccc(F)cc1` (stereo not given): the growth was -77.2% (active).

For the compound `C1CCC(N2CN3c4nonc4N4CN(C5CCCCC5)CN5c6nonc6N(C2)C3C45)CC1` (stereo not given), the growth is 99.5% (inactive).

Consider `CC(=O)c1ccc2c3c(n(C)c2c1)CCCC3`, for which the growth is 77.9% (inactive).

With `O=C(CN(C1CCCCC1)C1CCCCC1)Nc1ccc(S(=O)(=O)c2ccc(NC(=O)CN(C3CCCCC3)C3CCCCC3)cc2)cc1`, the growth is -55.1% (active).

In the case of `C/C(=C(/c1ccc(Cl)cc1)c1ccc(OCCN2CCCC2)cc1)c1ccccc1`, the growth was 62.4% (inactive).

In the case of `COc1ccc(Nc2ccc3ccccc3c2)cc1`, the growth was -2.03% (active).

For the compound `COc1ccccc1C1=C(Br)C(=O)c2nc(C)ccc2C1=O`, the growth is 107% (inactive).

Turning to `N#Cc1ncc(Br)c(NC2CCCCCC2)n1`, the growth is 91.9% (inactive).

Consider `CC[C@@]1(C(N)=O)CC2C=CC1C2` (stereo not given in full), for which the growth is 103% (inactive).

Consider `CC(=O)Oc1c(Cl)c(Cl)c(Cl)c(Cl)c1Cl`, for which the growth is 113% (inactive).

Turning to `Cc1ccc2[nH]c(=O)cc(-n3nncc3Cn3c4ccccc4c4ccccc43)c2c1`, the growth is 94.7% (inactive).

Consider `COc1cc(-c2nc3cc(Cl)c(Cl)cc3[nH]2)ccc1OCC(=O)N=Nc1c(O)[nH]c2ccccc12`, for which the growth was -86.3% (active).

In the case of `CO[C@H]1/C=C/O[C@@]2(C)Oc3c(C)c(O)c4c(c3C2=O)C(=O)C(/C=N/N(c2ccccc2)c2ccccc2)=C(NC(=O)/C(C)=C\C=C\[C@H](C)[C@H](O)[C@@H](C)[C@@H](O)[C@@H](C)[C@H](OC(C)=O)[C@@H]1C)C4=O`, the growth was -2.58% (active).

Consider `COc1cc2cc(Oc3ccc(NC(=O)Nc4ccc(Cl)c(C(F)(F)F)c4)cc3)c(C)nc2cc1OC`, for which the growth was -42.7% (active).

For `Cc1cc(N2CCSCC2)nc(NC2CCCC(Nc3ccnc4cc(Cl)ccc34)C2)n1` (stereo not given), the growth was -43.7% (active).

As for `O=C(CSC(=S)n1cnnc1)NC(=O)c1ccccc1`, the growth is 119% (inactive).

With `O=C(Nc1ccc([N+](=O)[O-])cc1Cl)c1cc(Cl)ccc1O`, the growth was -21.5% (active) and -24.3% (active).

Consider `N#Cc1c(-c2ccc(Cl)cc2)csc1NC(=O)Nc1cccc(C(F)(F)F)c1`, for which the growth is 7.03% (active).

As for `CCOC(=O)C(=Cc1c(-c2ccccc2)[nH]c2ccccc12)C(=O)OCC`, the growth was 12.8% (inactive).

For `C=C1C(=O)O[C@H]2[C@H]1CC/C(COC(=O)N[C@H](Cc1c[nH]c3ccccc13)C(=O)OC)=C\CC[C@@]1(C)O[C@@H]21`, the growth is 22.5% (inactive).

Turning to `COc1ccc(-c2cc(=O)c3c(O)cc(O)cc3o2)cc1`, the growth was 121% (inactive) and 96.2% (inactive).

Take `CCOc1cccnc1/C=N/NC(N)=S`: the growth is 52.7% (inactive).

`C=C(c1ccc(C(=O)O)cc1)c1cc2c(cc1C)C(C)(C)CCC2(C)C`: the growth was 109% (inactive) and 103% (inactive).

Turning to `NC(=O)c1ccccc1NC(=O)c1ccccc1Cl`, the growth is 125% (inactive).

In the case of `O=c1cc(-c2ccccc2)[nH]c2ncc(-c3ccc(F)cc3)n12`, the growth is 83% (inactive).

In the case of `CSc1n(Cc2ccc3ccccc3c2)c(C)c[n+]1Cc1ccc2ccccc2c1`, the growth was -47.5% (active).

For `OC(c1cc(C23CC4CC(CC(C4)C2)C3)nc2c(Cl)cc(Cl)cc12)C1CCCCN1` (stereo not given), the growth was -89.7% (active).

On to `COC(=O)Nc1nc2ccc(C(=O)c3cccc(I)c3)cc2[nH]1`, for which the growth was 2.93% (active).

For the compound `c1ccc2[nH]c(SSc3nc4ncncc4[nH]3)nc2c1`, the growth was 11.3% (inactive).

Take `CCC(=O)NC(O)C(Cl)(Cl)C(C)Cl` (stereo not given): the growth was 92.5% (inactive).

For `O=C(CCN1CCCC1)Nc1ccc2c(Nc3ccccc3)c3ccccc3nc2c1`, the growth was -14.9% (active).

Regarding `CC(C)(C)n1cc(-c2ccnc(NCCNS(=O)(=O)c3ccc(Cl)cc3)c2)c(-c2cccc(O)c2)n1`, the growth is 32.6% (inactive).
